From PubChem BioAssay (Tox21)
Activity calls are given as the source filed them. Where a call stands in place of a potency, no number is given. Calls follow the shape of the dose curve; as a rule, active = well fitted activation curve with a large enough effect in the repeat runs; inconclusive = weak or mixed curves; inactive = flat fitted curve, though single readings scatter.

Experiment: A CellTox Green Cytotoxicity Assay to monitor cytotoxicity in HEK293 cells - 0 hour (AID 1224869); also: nearly all actives have a fitted effect of over 50% in size
Settings: CellTox Green fluorescence; series mostly up to 76.8 µM; cytotoxicity: at the top concentration
Text: National Center for Advancing Translational Sciences [NCATS]
NIH Chemical Genomics Center [NCGC]
U.S. Environmental Protection Agency [EPA]
National Institutes of Environmental Health Sciences [NIEHS]
National Toxicology Program [NTP]
Cell-based models are critical for drug discovery. Determining the natural cytotoxic effects resulting from test compounds is an essential research activity. A CellTox Green Cytotoxicity Assay to monitor cytotoxicity in real time of continues cell culture during 40 hours of the compound treatment was used to screen Tox21 10K library compounds in Hek293 cells. CellTox Green Cytotoxicity Assay is a nonlytic, homogeneous, biofluorescent method to measure cytotoxicity in cell culture after experimental manipulation. The assay system uses a proprietary asymmetric cyanine dye that is excluded from viable cells but preferentially stains the dead cell's DNA. […] Viable cells produce no appreciable increases in fluorescence. Therefore, the fluorescence signal produced by the binding interaction with dead cell DNA is proportional to cytotoxicity.
The mixture of Hek293 cell suspension and reagents were dispensed at 600cells/6 ul/well in 1536-well tissue culture treated black solid bottom plates using a Multidrop dispenser. After the assay plates were incubated at a 37 C/5% CO2 incubator for 5 hours, 23 nL of compounds dissolved in DMSO, positive and negative controls was transferred to the assay plate by a pintool work station. The plates were incubated at 37 C for 40 hours. The fluorescence intensity were measured at 0h, 8h, 16h, 24h, 32h and 40h time points using ViewLux plate reader during compound treatment.
Potency is read from the fitted curve at half-maximal effect.

Which Potency does the source give for CC(=O)Nc1c(I)c(NC(C)=O)c(I)c(C(=O)O)c1I here?
The Potency was “inactive”.

For CN[C@H]1CC[C@@H](c2ccc(Cl)c(Cl)c2)c2ccccc21, which “cytotoxicity” value is on record?
Its value is -0.779% [at 35.3 µM] (inactive).

Which Potency does the source give for CCCC[P+](CCCC)(CCCC)CCCC here?
The Potency was “inactive”.

Which Potency does the source give for COc1ccc2c(c1)c(CC(=O)O)c(C)n2C(=O)c1ccc(Cl)cc1 here?
Its Potency is “inactive”.

For CC12CCC(CC1)C(C)(C)O2, which Potency is on record?
The Potency was “inactive”.

Which Potency does the source give for C=C(C)C(=O)OCC(C)O (stereo not given) here?
Its Potency is “inactive”.

For Cc1cccc(C)c1, which Potency is on record?
Its Potency is “inactive”.

Which Potency does the source give for Nc1ccc2c(c1)CN1C(=O)c3ccccc3C1=N2 here?
The Potency was 11.7 µM (active).

Which Potency does the source give for Cc1c(C(=O)O)c(O)cc2c1C(=O)c1c(O)c([C@@H]3O[C@H](CO)[C@@H](O)[C@H](O)[C@H]3O)c(O)c(O)c1C2=O here?
The Potency was “inactive”.

With Oc1ccccc1 as the molecule, how does the Potency read?
The Potency was “inactive”.

For OC[C@H]1O[C@H](O[C@]2(CCl)O[C@H](CCl)[C@@H](O)[C@@H]2O)[C@H](O)[C@@H](O)[C@H]1Cl, which Potency is on record?
The Potency was “inactive”.

Which Potency does the source give for CCN(CC)C(=O)c1cccc(C)c1 here?
The Potency was “inactive”.

For O=C(Nc1ncc([N+](=O)[O-])s1)c1cccs1, which “cytotoxicity” value is on record?
Its value is -7.39% [at 35.3 µM] (inactive).

For CCCCC(CC)C(=O)O (stereo not given), which Potency is on record?
Its Potency is “inactive”.

With Nc1c(N=Nc2ccc(-c3ccc(N=Nc4cc(S(=O)(=O)O)c5ccccc5c4N)cc3)cc2)cc(S(=O)(=O)O)c2ccccc12 as the molecule, how does the “cytotoxicity” value read?
The value was -33.3% (inactive).

Which Potency does the source give for NC1CCCCC1 here?
The Potency was “inactive”.

For CCCCC1(COC(=O)CCC(=O)O)C(=O)N(c2ccccc2)N(c2ccccc2)C1=O, which Potency is on record?
Its Potency is “inactive”.

For CCCc1cc(=O)[nH]c(=S)[nH]1, which Potency is on record?
Its Potency is “inactive”.

For CCN(Cc1c(F)cccc1Cl)c1c([N+](=O)[O-])cc(C(F)(F)F)cc1[N+](=O)[O-], which “cytotoxicity” value is on record?
The value was 0.0022% (inactive).

Which Potency does the source give for CC1(C)O[C@@H]2C[C@H]3[C@@H]4CCC5=CC(=O)C=C[C@]5(C)[C@@]4(F)[C@@H](O)C[C@]3(C)[C@]2(C(=O)CO)O1 here?
The Potency was “inactive”.

Which “cytotoxicity” value does the source give for O=CC(=O)c1ccccc1 here?
The value was -3.66% (inactive).

Which Potency does the source give for CC/C(=C(\c1ccccc1)c1ccc(OCCN(C)C)cc1)c1ccccc1 here?
The Potency was “inactive”.

For NC(CO)(CO)CO, which Potency is on record?
Its Potency is “inactive”.

For CCCCCCCC(=O)OCC(COC(=O)CCCCCCC)OC(=O)CCCCCCC, which Potency is on record?
Its Potency is “inactive”.

Which Potency does the source give for CN(C)C(=S)SC(=S)N(C)C here?
Its Potency is “inactive”.

Which Potency does the source give for C[C@](N)(Cc1ccc(O)c(O)c1)C(=O)O here?
The Potency was “inactive”.

Which Potency does the source give for O=C(O)c1ccccc1 here?
The Potency was “inactive”.

Which Potency does the source give for CC(C)C(=O)Nc1ccc([N+](=O)[O-])c(C(F)(F)F)c1 here?
Its Potency is “inactive”.

For CCOc1ccc(NC(C)=O)cc1, which Potency is on record?
The Potency was “inactive”.

For CC1(C)S[C@@H]2[C@H](NC(=O)[C@H](N)c3ccccc3)C(=O)N2[C@H]1C(=O)O, which Potency is on record?
Its Potency is “inactive”.

With CC(C)c1c(C(=O)Nc2ccccc2)c(-c2ccccc2)c(-c2ccc(F)cc2)n1CC[C@@H](O)C[C@@H](O)CC(=O)O as the molecule, how does the Potency read?
The Potency was “inactive”.

For CCOC(N)=O, which Potency is on record?
Its Potency is “inactive”.

Which Potency does the source give for CN(C)C(=O)Nc1ccc(Cl)c(Cl)c1 here?
The Potency was “inactive”.

For Cc1cc(C)nc(NS(=O)(=O)c2ccc(N)cc2)n1, which Potency is on record?
Its Potency is “inactive”.

For CN(C)CCOC(C)(c1ccccc1)c1ccccn1 (stereo not given), which Potency is on record?
Its Potency is “inactive”.

Which Potency does the source give for NS(=O)(=O)c1cc2c(cc1Cl)NCNS2(=O)=O here?
The Potency was “inactive”.

For CNNCc1ccc(C(=O)NC(C)C)cc1, which Potency is on record?
The Potency was “inactive”.

With Nc1ccc(O)c([N+](=O)[O-])c1 as the molecule, how does the “cytotoxicity” value read?
Its value is -0.132% (inactive).

For Cc1ccc(S(=O)(=O)O)cc1, which Potency is on record?
The Potency was “inactive”.

For CC(O)(P(=O)(O)O)P(=O)(O)O, which Potency is on record?
Its Potency is “inactive”.
